Experimental data published in PubChem BioAssay AID1159580 (chemical genetic matrix, 2015).
In all, about 5,500 compounds went through this assay and about 2,000 (36%) were called active. Another 18% or so got no clear call; they are omitted. No stated cut-off is given here; in the data, active means normalized growth mostly below about 0.91 (no sharp cut-off); inconclusive means no clear call, values can overlap the other calls; inactive means mostly above about 0.92. This is one part of the list.

Test: chemical genetic growth profiling, strain panel (AID 1159580);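 further: tested at 20 µM; growth read once vehicle control cultures reached saturation at 30 °C; 1 = growth at the plate median or of vehicle wells; lower values mean less growth of the strain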
Conditions: S. cerevisiae deletion strains, growth OD

Measured: normalized growth

NC(=NCCCC(N)C(=O)O)N[N+](=O)[O-] (stereo not drawn)
inactive: locus YAL040C, strain CLN3, hits give low values 0.999 | locus YCL061C, strain MRC1 (second series), hits give low values 1 | locus YDR363W, strain ESC2, hits give low values 1.03 | locus YER002W, strain NOP16, hits give low values 1 | locus YGR229C, strain SMI1, hits give low values 1.02 | locus YJR075W, strain HOC1, hits give low values 1.02 | locus YMR263W, strain SAP30, hits give low values 1 | locus YMR307W, strain GAS1, hits give low values 1 | locus YNL128W, strain TEP1, hits give low values 1.02 | locus YNL175C, strain NOP13, hits give low values 1 | locus YNL197C, strain WHI3, hits give low values 1.01 | locus YNL224C, strain SQS1, hits give low values 1.01 | locus YOR083W, strain WHI5 (second series), hits give low values 1.02
